# Screening data: PubChem, National Center for Advancing Translational Sciences (NCATS)
# Sfp PPTase inh = Sfp phosphopantetheinyl transferase inhibition; Q9F4F7; AID 1490; 3.5% of 310,000 active; Potency, µM, without a hit: largest response in the series, negative = inhibition, most hits filed as inhibitors; Biochemical Sfp PPTase activity, qHTS;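 note: the enzyme is Sfp with the accession as filed and its product quenches rhodamine fluorescence; 0% = enzyme reaction without inhibitor and -100% = no enzyme wells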
#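 Compounds were incubated with enzyme (final 15 nM) for 15 min at room temperature before substrate addition started the reaction. Fluorescence at 525 nm excitation, 598 nm emission was recorded immediately and after 30 minutes.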
# Tau FP inhib = inhibitors of human tau fibril formation | Potency, µM (highest dose often 57.7 µM), inactives show at the highest dose activity, negative = inhibition, actives largely listed as inhibitors | 0.39% of 280,000 active | K18 P301L tau heparin fibrillization, Alexa594 FP, 6 h | P10636 | AID 1468; note: nearly all actives have a fitted effect of over 55% in size
# Target sequence (P10636 561-689 P618L limits assumed): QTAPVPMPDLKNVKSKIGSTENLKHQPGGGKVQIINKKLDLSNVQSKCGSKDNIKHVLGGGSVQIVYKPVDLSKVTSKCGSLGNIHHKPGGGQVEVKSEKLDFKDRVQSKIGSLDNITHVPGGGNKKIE
#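 Read-out: fluorescence polarization of Alexa 594-labeled tau (0.24 uM), 555 nm excitation, 632 nm emission. Mixtures held 15 uM unlabeled K18 P301L, compound and 20 uM heparin, pH 7 acetate buffer, incubated 6 hr at 37 C.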
# Tau fibril ThT = tau fibrillization inhibition (ThT binding); P10636; recombinant tau K18 P301L, heparin-induced fibrillization, ThT fluorescence; Potency, µM (titrated, usually from 57.4 µM), without a hit: top-dose activity, negative = inhibition, most hits filed as inhibitors; 2.1% of 270,000 active; AID 1460; note: nearly all actives have a fitted effect of over 55% in size
#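 Heparin-induced fibrillization of the P301L-mutant K18 repeat-domain fragment of human tau was followed by ThT binding in quantitative high-throughput format.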
# VDR inh = blocks the human vitamin D receptor; VDR-SRC2-3 peptide fluorescence polarization, 2 h; Potency, µM, for the others: max response, negative = inhibition, most hits filed as inhibitors; 0.93% of 400,000 active
# Target sequence (P11473 whole entry, looked up): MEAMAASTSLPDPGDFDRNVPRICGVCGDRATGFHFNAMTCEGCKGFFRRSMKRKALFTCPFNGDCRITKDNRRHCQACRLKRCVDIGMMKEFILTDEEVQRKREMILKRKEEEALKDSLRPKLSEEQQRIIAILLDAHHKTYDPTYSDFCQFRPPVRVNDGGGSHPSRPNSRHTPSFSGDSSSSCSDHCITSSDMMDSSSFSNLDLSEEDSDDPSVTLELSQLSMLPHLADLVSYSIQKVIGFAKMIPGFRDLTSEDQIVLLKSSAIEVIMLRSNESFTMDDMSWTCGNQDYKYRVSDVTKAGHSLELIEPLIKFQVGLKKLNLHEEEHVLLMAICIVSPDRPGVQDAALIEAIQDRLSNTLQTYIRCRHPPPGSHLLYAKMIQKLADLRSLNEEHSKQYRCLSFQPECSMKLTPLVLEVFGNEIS
#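 Measured by FP: displacement of SRC2-3 coactivator peptide from VDR by library compounds, following a two-hour ambient incubation.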
# Tau fluor cs = counter-screen for tau fibril formation inhibitors; 0.93% of 280,000 active; Potency, µM (highest dose often 57.7 µM), without a hit: at the top dose activity change, negative = decrease; tau K18 P301L Alexa594 fluorescence, heparin fibrillization; note: nearly all actives have a fitted effect of over 55% in size
#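 Human tau K18 P301L (15 uM unlabeled, 0.24 uM Alexa 594-labeled) in 100 mM sodium acetate pH 7 with 20 uM heparin, 6 hr at 37 C. ThT 30 uM added, 1 hr ambient; Alexa 594 FP and total fluorescence read at 555/632 nm.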
# PLK1 PBD inh = blocks phosphopeptide binding to human PLK1 polo-box domain | Plk1 PBD binding of FITC phosphopeptide, fluorescence polarization | P53350 | Potency, µM, inactives show max response, negative = inhibition, usual class: inhibitors | 2.8% of 360,000 active; note: series mostly up to about 57 µM; nearly all actives have a fitted effect of over 65% in size
# The depositor's hits bear a star; ? = inconclusive; . = no result shown; [ ] = dose if it differs, or a comment. Most compounds without a hit are left out; they make up all but 6% or so of the library. Calls come from the whole dose curve; as a rule, active = well fitted curve in the direction sought with a large enough effect; inconclusive = small, poorly fitted or top-dose-only effect, or another doubt; inactive = no such curve, though single readings can be large; an effect the other way counts as inactive or inconclusive. Unless noted, % is set by controls: 0 for no effect and ±100 for the full control effect; potency is the fitted concentration of half-maximal effect.
SMILES,Sfp PPTase inh,Tau FP inhib,Tau fibril ThT,VDR inh,Tau fluor cs,PLK1 PBD inh
Clc1ccc(CN2CCN(/N=C/c3ccco3)CC2)cc1,3.3%,0.7%,-4.7%,-18.2%,-10.0%,-1.4%
O=C(CCCn1cnc2ccccc2c1=O)Nc1ccccc1F,-14.6%,.,.,2.2%,.,-13.3%
Cc1csc(N=Cc2ccc([N+](=O)[O-])o2)n1,.,.,.,.,.,-23.4%
COc1ccccc1OCC(=O)Nc1cc(S(=O)(=O)N2CCOCC2)ccc1N1CCCCC1,.,.,.,-24.1%,.,23.8µM*
CCC(=O)Nc1ccc(-c2csc(C)n2)cc1,11.4%,6.8%,-13.4%,0.6%,-7.8%,2.5%
Cc1cccc(-n2c(SCC(=O)Nc3ccccc3C)nc3c(oc4ccccc43)c2=O)c1,.,-12.3%,-0.4%,-1.3%,-14.7%,.
CCOC(=O)c1c(C)oc2c1c1c(c3ccccc32)OCN(CCCC(=O)O)C1,-5.9%,0.4%,?,89.1µM*,?,10.6µM*
CN(C)c1nc(-c2ccccn2)nnc1-c1ccccc1,79.4µM*,-4.6%,-1.2%,-3.5%,-2.2%,0.8%
FC(F)(F)c1ccccc1NC(=S)Nc1cccc2cnccc12,20µM*,?,22.4µM*,3.9%,-21.8%,29.9µM*
CCN1CCN(Cc2c(O)ccc3c(C)c(-c4ccc(OC)cc4)c(=O)oc23)CC1,.,-6.6%,?,2.1%,-1.9%,.
CCC(C)c1ccccc1O (stereo not drawn),.,.,.,13.0%,.,-10.2%
Cc1cc(O)cc(O)c1/C=N/NC(=O)c1ccc2c(c1)OCCO2,.,.,.,.,.,-17.1%
C#CCOCCOCCOCCNc1nc(N2CCN(C(=O)[C@H](CCC(=O)O)n3cc(C(N)CO)nn3)CC2)nc(N2CCN(C(=O)[C@H](CCC(=O)O)n3cc(C(N)CC(C)C)nn3)CC2)n1 (stereo partly drawn),89.1µM*,-7.5%,1.8%,.,9.6%,.
O=C(CCC(=O)N1CC2CCCN2c2ccccc21)NCc1ccc(Cl)cc1 (stereo not drawn),.,15.7%,-4.2%,2.3%,-6.7%,.
Cc1ccc(NC(=O)c2cn3c4c(ccc(Cl)c4c2=O)OC(C)C3)c(C)c1 (stereo not drawn),.,-1.0%,2.1%,11.4%,-0.7%,.
COc1ccccc1CCNC(=O)CSc1ccc(-c2ccco2)nn1,22.4µM*,-10.1%,?,-11.3%,1.5%,-11.6%
OC[C@@H]1[C@@H](c2ccc(Cl)cc2)C(c2ccccc2)=NN1c1ccccc1,12.6%,7.3%[81.3 µM],?,?,10µM*[quencher],-5.3%
CC(C(=O)Nc1ccc(N2CCOCC2)cc1)N1C(=O)NC(C)(C)C1=O (stereo not drawn),.,.,.,3.3%,.,2.5%
O=C(CSc1nnc(Cn2c(=O)sc3ccccc32)n1-c1ccccc1)N1CCOCC1,56.2µM*,-13.2%,-19.7%,-8.7%,-13.2%,?
O=C(O)c1ccc(CSCc2ccccc2Cl)o1,21.4%,.,.,?,.,21.2µM*
O=c1c(-c2cccc(F)c2)nc2cncnc2n1-c1ccccc1,24.0%,.,.,-0.9%,.,.
CC(C)NC(=O)N1CC[C@@]2(CCCN(C(=O)c3cc(C(F)(F)F)cc(C(F)(F)F)c3)C2)C1,16.6%,.,.,-1.8%,.,.
COC(=O)c1cc(NC(=S)Nc2cc(Cl)cc(Cl)c2)cc(C(=O)OC)c1,-2.2%,31.6µM*,-5.4%,0.2%,?,-17.7%
Cc1ccc(C2CC(c3ccc(F)cc3)Nc3nc(N)nn32)cc1 (stereo not drawn),-0.6%,5.3%,-8.1%,-18.8%,-12.9%,26.7µM*
CC1(C)Cc2c(c(N3CCCC3)[nH]c(=S)c2C#N)CO1,39.8µM*,-1.7%,-2.4%,.,-4.2%,.
SMILES,Sfp PPTase inh,Tau FP inhib,Tau fibril ThT,VDR inh,Tau fluor cs,PLK1 PBD inh
Cc1ccc(S(=O)c2ccc(NC(=O)C3CC3)cc2C#N)cc1 (stereo not drawn),17.3%,-3.6%,-1.8%,70.8µM*,-17.5%,10.6µM*
CCc1cccc(NC(c2nnc(-c3ccccc3)o2)c2ccc(F)cc2Cl)c1 (stereo not drawn),.,-2.0%,-4.2%,5.9%,-18.7%,.
COc1ccccc1C(=O)NC(=O)CSc1nncn1C(C)C,.,.,.,-8.3%,.,-1.9%
CC(=O)/C=C1/C(=O)Nc2ccccc21,50.1µM*,-9.7%,?,44.7µM*,-4.0%,21.2µM*
Cc1ccc(NC2SC(=O)N(Cc3cccc(C(=O)O)c3)C2=O)c(C)c1 (stereo not drawn),-0.2%,-4.9%,-7.5%,90.9%,-6.0%,?
CCOc1cc(/C=C2\N=C(SCC)SC2=O)cc([N+](=O)[O-])c1OC(C)=O,?,-10.0%,3.98µM*,-0.6%,?,26.7µM*
CCCCCn1c(CNC(=O)c2ccc(F)cc2)nc2ccccc21,.,-4.2%,-17.6%,-6.1%,-28.0%,.
COc1ccc(C(=O)O)nc1C,44.7µM*,3.5%,-3.1%,-5.7%,-5.8%,-2.8%
Cc1ccc(N2C(S)=C(C#N)C(=O)NC2c2cccs2)cc1 (stereo not drawn),35.5µM*,2.5%,16.2%,25.1µM*,9.7%,26.7µM*
Clc1ccc(C(c2ccccc2)c2c[nH]c3ccccc23)s1 (stereo not drawn),.,-3.2%,5.0%,-1.2%,6.4%,.
COc1ccc(S(=O)(=O)CCC(=O)NCc2ccc(C)o2)cc1,50.1µM*,.,.,?,.,?
COC(=O)[C@@]1(C)C=C[C@@H](Cc2ccccc2)N1C,-2.6%,-0.5%,?,.,-11.7%,.
Cc1ccc(/C=C/C(=O)c2ccc(C)cc2)cc1,-2.7%,6.4%,?,?,-2.2%,-0.5%
Cc1nc2ccccn2c1-c1csc(NCc2ccco2)n1,?,-10.6%,?,-5.2%,-17.0%,-17.5%
CC(=O)c1ccccn1,.,.,.,12.4%,.,-2.9%
CN(C)CCCNc1nc(-c2ccccc2)c2c(c1C#N)CC(C)(C)OC2,3.0%,-11.0%,-10.2%,-12.0%,-9.2%,23.8µM*
CCc1ccc(/C=C2/C(=O)N(CC)C(=S)N2C)s1,-21.4%,6.1%,?,-21.1%,-13.4%,23.8µM*
COc1ccc2c(c1)-c1nc(/N=C/c3ccccc3O)sc1CC2,-18.8%,?,31.6µM*,-1.4%,?,-10.8%
COc1ccc(C(=O)NCC(c2ccc3c(c2)OCO3)N2CCN(C)CC2)cc1OC (stereo not drawn),.,-2.1%,4.4%,0.2%,3.1%,.
Cn1c2c(c(=O)n(C)c1=O)C(c1ccc(Br)cc1)C(C#N)=C(N)N2 (stereo not drawn),18.9%,.,.,-15.2%,.,-5.7%
CC1CCN(C2=C(NS(=O)(=O)c3ccccc3)C(=O)c3ccccc3C2=O)CC1,-1.3%,?,12.6µM*,0.2%,11.2µM*[quencher],-7.4%
